Assay results: PubChem BioAssay (Tox21)
Where “and” joins values, the source holds several entries; their conditions need not be identical. Equal entries are not always repeated. Inconclusive results are not listed. Unmarked numbers belong to inactive results. Calls of active or inactive are those of the source. Calls follow the shape of the dose curve; as a rule, active = well fitted activation curve with a large enough effect in the repeat runs; inconclusive = weak or mixed curves; inactive = flat fitted curve, though single readings scatter.

Assay: A CellTox Green Cytotoxicity Assay to monitor cytotoxicity in HepG2 cells - 24 hour (AID 1224878); also: nearly all actives have a fitted effect of over 45% in size
Conditions: CellTox Green fluorescence; series mostly up to 76.8 µM; cytotoxicity: at the top concentration
Source text: National Center for Advancing Translational Sciences [NCATS]
NIH Chemical Genomics Center [NCGC]
U.S. Environmental Protection Agency [EPA]
National Institutes of Environmental Health Sciences [NIEHS]
National Toxicology Program [NTP]
Cell-based models are critical for drug discovery. Determining the natural cytotoxic effects resulting from test compounds is an essential research activity. A CellTox Green Cytotoxicity Assay to monitor cytotoxicity in real time of continues cell culture during 40 hours of the compound treatment was used to screen Tox21 10K library compounds in HepG2 cells. CellTox Green Cytotoxicity Assay is a nonlytic, homogeneous, biofluorescent method to measure cytotoxicity in cell culture after experimental manipulation. The assay system uses a proprietary asymmetric cyanine dye that is excluded from viable cells but preferentially stains the dead cell's DNA. […] Viable cells produce no appreciable increases in fluorescence. Therefore, the fluorescence signal produced by the binding interaction with dead cell DNA is proportional to cytotoxicity.
The mixture of HepG2 cell suspension and reagents were dispensed at 600cells/6 ul/well in 1536-well tissue culture treated black solid bottom plates using a Multidrop dispenser. After the assay plates were incubated at a 37 C/5% CO2 incubator for 5 hours, 23 nL of compounds dissolved in DMSO, positive and negative controls was transferred to the assay plate by a pintool work station. The plates were incubated at 37 C for 40 hours. The fluorescence intensity were measured at 0h, 8h, 16h, 24h, 32h and 40h time points using ViewLux plate reader during compound treatment.
% is scaled to controls: 0 for no effect and ±100 for the full control effect; potency is read from the fitted curve at half-maximal effect.

Row | SMILES | cytotoxicity | Potency
1 | O=C(Cc1ccccc1)OCCc1ccccc1 | 1.8% | 
2 | COc1cc(C[C@@H](C)N)c(OC)cc1Br | 24.5% | 
3 | NC(=O)CF | -4.27% | 
4 | O=C(O)C(Cl)(Cl)Br | -0.635% | 
5 | CCNC(=O)NC(=O)/C(C#N)=N/OC | 1.34% | 
6 | C[C@H]1O[C@H](OC2[C@@H](O)[C@@H](O)C(O)[C@H](O)[C@H]2O)[C@@H](N)C[C@@H]1N=C(N)C(=O)O (stereo not given in full) | -19% | 
7 | CCOC(=O)NC(O)C(Cl)(Cl)Cl (stereo not given) | -13.5% [at 35.3 µM] | 
8 | CCCCC(CC)COC(=O)c1c(Br)c(Br)c(Br)c(Br)c1C(=O)OCC(CC)CCCC (stereo not given) | -5.44% [at 35.3 µM] | 
9 | C[N+](C)(C)CC1CO1 (stereo not given) | 0.44% | 
10 | CC(C)(C)OOC(C)(C)CCC(C)(C)OOC(C)(C)C | 0.876% | 
11 | O=P(OCC(Br)CBr)(OCC(Br)CBr)OCC(Br)CBr (stereo not given) |  | inactive
12 | CC1(C)[C@H](C(=O)O[C@H](C#N)c2cccc(Oc3ccccc3)c2)[C@@H]1C=C(Br)Br |  | inactive
13 | CC(C)c1ccc(NC(=O)N(C)C)cc1 | -10.7% | 
14 | NNCCO | -0.663% | 
15 | C[C@H](N)[C@H](O)c1ccc(O)c(O)c1 |  | 23.9 µM (active)
16 | CC(C)[C@@H](C(=O)O[C@@H](C#N)c1cccc(Oc2ccccc2)c1)c1ccc(Cl)cc1 |  | inactive
17 | CC(=O)OC(c1ccccc1)C(Cl)(Cl)Cl (stereo not given) |  | 21.9 µM (active)
18 | Cc1cccc(C)c1NC1=NCCCS1 | -9.86% [at 35.3 µM] | 
19 | CC(C)C1(C)N=C(c2ncccc2C(=O)O)NC1=O (stereo not given) | 1.13% | 
20 | CN(C)C(=O)Nc1cccc(OC(=O)NC(C)(C)C)c1 | -7.85% | 

Row | SMILES | cytotoxicity | Potency
21 | O=C(CCl)CCl |  | 22.7 µM (active)
22 | OC[P+](CO)(CO)CO |  | inactive
23 | Cc1cnc(C2=NC(C)(C(C)C)C(=O)N2)c(C(=O)O)c1 (stereo not given) | -0.49% | 
24 | CCCC[N+](CCCC)(CCCC)CCCC | -0.762% | 
25 | O=C1CC[C@@]2(O)[C@H]3Cc4ccc(O)c5c4[C@@]2(CCN3CC2CC2)[C@H]1O5 | -4.73% [at 35.3 µM] | 
26 | COC1=CC(=O)O[C@@H](/C=C/c2ccc3c(c2)OCO3)C1 | 18.2% | 
27 | COC(=O)Cc1ccccc1 | 0.859% | 
28 | Cc1ccccc1 | -0.112% | 
29 | Nc1ccccc1C(=O)OCC(O)CO (stereo not given) | 9.76% [at 35.3 µM] | 
30 | C[CH2][Hg][S]c1ccccc1C(=O)O |  | 5.49 µM (active) and 2.39 µM (active)
31 | SCc1ccccc1 | -3.61% | 
32 | ClCc1ccccc1Cl | 1.31% | 
33 | CCCSP(=S)(OCC)Oc1ccc(SC)cc1 (stereo not given) | 0.0803% | 
34 | O=[N+]([O-])c1cc(Cl)c(Cl)cc1Cl | 8.8% | 
35 | CCc1ccccc1N | 0.823% | 
36 | Cc1ccc2c(C)cccc2c1 | -7.16% | 
37 | OCCSSCCO | 13.9% | 
38 | CCCC(C)(COC(N)=O)COC(=O)NC(C)C (stereo not given) |  | inactive
39 | CCc1cnc(C2=NC(C)(C(C)C)C(=O)N2)c(C(=O)O)c1 (stereo not given) |  | inactive
40 | CCCCC#N | -12.3% | 
